Compound activity deposited in PubChem by several laboratories.
Rows were chosen to be rich in hits. Some 1.3% of all compounds tested hit in one or more screens of this group.
BH1578 lux ind: induces V. cholerae light production without autoinducers | activation, % at 18.7 µM | actives 0.16% (n = 350,000) | AID 588436 | V. cholerae BH1578 lux reporter, luminescence, 6 h; in the data active = activation mostly above about 9.7%, no sharp cut-off
SSB-PriA inh: inhibitors of Klebsiella pneumoniae PriA binding to SSB C-terminal tail; AlphaScreen SSBct-PriA binding, biotinylated peptide; actives 0.6% (n = 430,000); AID 1272365; inhibition, % at 33 µM; in the data active = inhibition mostly above about 37%, no sharp cut-off; inactive = mostly below about 20%;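 note: plate controls were negative control peptide for no effect and reference peptide for full effect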
CCHF vOTU inh-1: CCHFV vOTU protease inhibition. Pep-AMC fluorescence. inhibition, % at 11.5 µM. actives 0.55% (n = 370,000). AID 651958; note: 0% = vehicle wells with enzyme and 100% = no enzyme wells
SARS 3CLpro inh: SARS-CoV 3CLpro protease inhibition. P0C6X7. recombinant SARS-CoV 3CLpro, quenched FRET peptide cleavage. inhibition, % at 6 µM. actives 0.14% (n = 290,000); in the data active = inhibition above about 12%
TcdB GH inh: inhibitors of Clostridioides difficile toxin B glycohydrolase | P18177 | TcdB glycohydrolase enzymatic assay, plate reader | inhibition, % at 9.99 µM | actives 0.24% (n = 350,000); in the data active = inhibition above about 10%
Target sequence (P18177 whole entry, looked up): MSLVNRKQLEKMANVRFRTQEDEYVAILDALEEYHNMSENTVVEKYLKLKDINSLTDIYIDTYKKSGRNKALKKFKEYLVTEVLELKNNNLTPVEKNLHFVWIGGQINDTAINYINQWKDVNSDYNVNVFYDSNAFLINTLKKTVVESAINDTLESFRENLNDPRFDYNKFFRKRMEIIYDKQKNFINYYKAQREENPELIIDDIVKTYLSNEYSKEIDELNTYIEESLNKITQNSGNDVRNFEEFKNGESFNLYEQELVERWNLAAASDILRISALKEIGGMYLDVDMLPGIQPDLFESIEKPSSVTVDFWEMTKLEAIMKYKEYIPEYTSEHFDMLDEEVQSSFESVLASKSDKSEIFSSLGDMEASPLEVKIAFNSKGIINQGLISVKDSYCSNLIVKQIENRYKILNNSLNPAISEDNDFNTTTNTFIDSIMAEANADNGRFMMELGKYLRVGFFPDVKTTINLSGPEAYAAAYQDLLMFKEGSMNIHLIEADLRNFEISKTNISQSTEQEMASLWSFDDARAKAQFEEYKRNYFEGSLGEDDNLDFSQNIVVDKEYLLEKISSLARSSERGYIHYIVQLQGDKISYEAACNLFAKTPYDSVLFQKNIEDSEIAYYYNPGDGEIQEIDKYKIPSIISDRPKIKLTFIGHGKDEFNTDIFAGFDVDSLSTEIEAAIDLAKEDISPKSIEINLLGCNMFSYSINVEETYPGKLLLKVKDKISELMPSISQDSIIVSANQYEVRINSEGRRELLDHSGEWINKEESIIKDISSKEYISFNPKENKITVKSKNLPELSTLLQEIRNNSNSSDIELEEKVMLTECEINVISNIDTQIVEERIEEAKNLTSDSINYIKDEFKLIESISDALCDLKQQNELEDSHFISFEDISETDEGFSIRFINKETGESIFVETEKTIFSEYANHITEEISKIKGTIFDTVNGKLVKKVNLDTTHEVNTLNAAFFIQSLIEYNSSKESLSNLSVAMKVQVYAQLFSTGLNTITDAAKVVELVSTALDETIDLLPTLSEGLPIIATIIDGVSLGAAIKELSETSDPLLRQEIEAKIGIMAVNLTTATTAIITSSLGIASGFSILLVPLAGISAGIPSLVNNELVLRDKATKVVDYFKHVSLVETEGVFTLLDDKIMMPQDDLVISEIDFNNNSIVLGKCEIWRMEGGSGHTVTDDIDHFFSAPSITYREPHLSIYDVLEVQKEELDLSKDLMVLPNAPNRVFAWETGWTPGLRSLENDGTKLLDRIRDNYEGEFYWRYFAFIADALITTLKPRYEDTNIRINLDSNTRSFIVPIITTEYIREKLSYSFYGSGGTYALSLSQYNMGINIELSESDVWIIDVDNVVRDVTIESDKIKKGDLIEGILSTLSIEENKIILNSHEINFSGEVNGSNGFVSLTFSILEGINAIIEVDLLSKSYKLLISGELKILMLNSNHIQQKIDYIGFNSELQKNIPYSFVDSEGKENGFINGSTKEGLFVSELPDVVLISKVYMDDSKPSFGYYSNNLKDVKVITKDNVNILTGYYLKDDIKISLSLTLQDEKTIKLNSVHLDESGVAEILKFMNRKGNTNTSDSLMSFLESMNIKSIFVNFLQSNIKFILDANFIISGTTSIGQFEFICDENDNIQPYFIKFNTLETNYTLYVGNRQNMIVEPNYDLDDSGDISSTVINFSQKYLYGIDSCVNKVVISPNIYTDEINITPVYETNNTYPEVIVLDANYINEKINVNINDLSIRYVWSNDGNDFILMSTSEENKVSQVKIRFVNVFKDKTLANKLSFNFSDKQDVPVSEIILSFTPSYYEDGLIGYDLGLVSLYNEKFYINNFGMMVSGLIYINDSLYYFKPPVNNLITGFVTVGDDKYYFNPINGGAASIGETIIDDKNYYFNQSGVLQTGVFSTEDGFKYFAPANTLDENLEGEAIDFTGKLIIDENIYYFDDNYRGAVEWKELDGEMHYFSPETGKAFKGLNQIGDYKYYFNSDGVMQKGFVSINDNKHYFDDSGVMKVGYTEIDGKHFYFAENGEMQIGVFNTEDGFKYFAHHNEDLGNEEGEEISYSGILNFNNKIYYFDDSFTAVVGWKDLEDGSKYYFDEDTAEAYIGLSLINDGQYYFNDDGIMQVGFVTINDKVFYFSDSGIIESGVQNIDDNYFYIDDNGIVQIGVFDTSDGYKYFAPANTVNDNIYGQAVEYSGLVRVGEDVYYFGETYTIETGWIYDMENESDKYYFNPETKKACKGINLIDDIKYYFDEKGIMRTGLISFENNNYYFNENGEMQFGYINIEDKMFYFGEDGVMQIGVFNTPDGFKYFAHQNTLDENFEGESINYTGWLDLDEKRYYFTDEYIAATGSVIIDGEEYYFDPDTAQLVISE
VHR inh abs: inhibitors of human VHR1 phosphatase (DUSP3); actives 0.52% (n = 290,000); recombinant VHR phosphatase, pNPP absorbance; inhibition, % at 13.3 µM; P51452; in the data active = inhibition above about 50%
CCHF vOTU inh-2: CCHFV vOTU protease inhibition, confirmation | shares compounds with CCHF vOTU inh-1 | Recombinant CCHFV vOTU, Pep-AMC fluorescence | inhibition, % at 11.5 µM | actives 17% (n = 1,900) | AID 686976
An asterisk follows results filed as active; i = inactive; nt = not tested or not shown. Cut-off read from the data, not from the text of the source, unless noted: active = inhibition above about 30%; inactive = the rest.

SMILES	BH1578 lux ind	SSB-PriA inh	CCHF vOTU inh-1	SARS 3CLpro inh	TcdB GH inh	VHR inh abs	CCHF vOTU inh-2
Cc1ccc(S(=O)(=O)N2C(c3ccc(Cl)c(Cl)c3)CC=C(C(=O)O)C2c2ccc(Cl)cc2)cc1 (stereo unspecified)	nt	nt	35*	nt	0	nt	16
COCCNC(=S)N1C[C@H]2CON(C)[C@H]2C[C@H]1c1ccccc1Br	nt	nt	33*	nt	-11	nt	-21
O=C(Nc1ccc(S(=O)(=O)Nc2nccs2)cc1)/C(=C/c1ccccc1Cl)NC(=O)c1ccccc1	0	-13	32*	4	-8	13	-16
OC(CNCC1CCCO1)Cn1c2ccc(Cl)cc2c2cc(Cl)ccc21 (stereo unspecified)	0	16	1	-6	nt	15	nt
O=S(=O)(Nc1cc(OCc2ccccc2)ncn1)c1ccccc1Cl	nt	-8	nt	nt	nt	nt	nt
COc1ccc(SCCC(=O)Nc2sccc2C#N)cc1	nt	1	nt	nt	nt	nt	nt
CCn1ccnc1CN1CCOCC1	nt	-10	nt	nt	nt	nt	nt
Nc1nnc(-c2ccc3c(c2)OCCO3)o1	nt	3	nt	nt	nt	nt	nt
CCCCc1c(-c2ccccc2OC)ncn1Cc1ccc(F)cc1F	nt	nt	33*	nt	0	nt	0
Cc1sc2nc(NC(=O)c3sc4ccccc4c3Cl)sc(=O)c2c1C	nt	0	nt	nt	nt	nt	nt
O=C(CCl)NCC1CCCO1 (stereo unspecified)	-1	-9	-16	1	-1	22	nt
CCCCNc1c2c(nc3c(-c4ccccc4)c(C)nn13)CCC2	0	-24	30*	0	-8	-12	-61
Cn1nc(CNC(=O)c2ccc(OC(F)(F)F)cc2)cc1-c1cccs1	nt	-5	nt	nt	nt	nt	nt
C(=N\Nc1nc2ccccc2[nH]1)/c1c[nH]c2ccccc12	0	nt	-5	1	nt	5	nt
O=C(NC1CCCCC1)C(c1ccccc1F)N(C(=O)c1csnn1)C1CCCC1 (stereo unspecified)	0	-9	65*	-1	1	28	-6
Cc1ncc([N+](=O)[O-])n1CCOC(=O)c1cc2ccccc2oc1=O	nt	-5	nt	nt	nt	nt	nt
COC(=O)C1CC(OC)CN1C(=O)Cc1cn(C)c2ccccc12 (stereo unspecified)	nt	-4	nt	nt	nt	nt	nt
O=C(CCc1cc(Br)ccc1OC(F)F)N1CCc2ncncc2C1	nt	-8	nt	nt	nt	nt	nt
CCCCCCCCN1C(=O)[C@@H](CC(=O)N2CCOCC2)C[C@@]2(C(=O)OC)C1=C[C@H](C(C)(C)C)O[C@@H]2C	nt	nt	31*	nt	1	nt	28
CN(C)CCCN(C(=O)c1ccco1)c1nc2c(F)cccc2s1	-2	-4	-1	4	0	19	nt
CC(C)C[C@@H](CN1CCC[C@@H]1CN1C(=S)NC[C@@H]1Cc1ccccc1)N1C[C@H](Cc2ccc(O)cc2)N(CC2CCCCC2)C1=S	nt	nt	30*	nt	0	nt	-12
COc1ccc(/C=C2/C(=O)N(c3ccccc3)N=C2C)cc1OC	-1	-2	93*	5	-8	-12	-20
CCCCCCCCCCCCc1ccc(O)c2ncccc12	nt	33	nt	nt	nt	nt	nt
COc1ccc(NC(=O)c2sc(=O)n(Cc3ccc(F)c(Cl)c3)c2C)cc1OC	i	nt	31*	nt	-8	nt	-14
CCc1nnc(N/N=C/c2cc(C)c(C)cc2C)n1N	0	nt	74*	-3	0	-3	-21
SMILES	BH1578 lux ind	SSB-PriA inh	CCHF vOTU inh-1	SARS 3CLpro inh	TcdB GH inh	VHR inh abs	CCHF vOTU inh-2
CC1Cc2nc(SCC(=O)NCc3ccco3)n(-c3ccccc3)c(=O)c2S1 (stereo unspecified)	-1	1	30*	0	-8	12	0
Cc1[nH]n(-c2ccccc2)c(=O)c1C(c1ccc(O)c([N+](=O)[O-])c1)c1c(C)[nH]n(-c2ccccc2)c1=O	-18	-18	70*	6	nt	nt	-8
CC(C)(C)OC(=O)NCCCC[C@H](NC(=O)c1[nH]cnc1C(=O)N[C@@H](Cc1ccccc1)C(=O)OCc1ccccc1)C(=O)OC(C)(C)C	0	-4	31*	nt	1	nt	13
O=C(COc1ccccc1F)NCCOc1ccc2c(c1)OCO2	nt	9	nt	nt	nt	nt	nt
Cc1ccc2c(C(=O)CN3CCCCC3CCO)c(C)[nH]c2c1 (stereo unspecified)	1	-29	11	1	nt	4	nt
O=C(NCCc1ccc(Cl)cc1)C1CCN(S(=O)(=O)N2CCCC2)CC1	0	-12	9	-1	nt	20	nt
O=C(Oc1cccc2cccnc12)c1ccco1	i	6	-4	-3	nt	13	nt
COCC(C)NC(=O)CN(C)c1nc2c(F)cccc2s1 (stereo unspecified)	nt	4	nt	nt	nt	nt	nt
CC(=O)Nc1ccc(S(=O)(=O)Nc2ccccc2C(=O)N2CCCC2)cc1	-10	-9	30*	-3	-3	3	-6
COC(=O)c1ccc(C(=O)NCc2nc(-c3cccn3C)no2)cc1	nt	9	nt	nt	nt	nt	nt
Cn1nc(C2CCCN(C(=O)Cc3cn(C)c4ccccc34)C2)n(-c2ccccc2)c1=O (stereo unspecified)	nt	3	nt	nt	nt	nt	nt
Oc1cccc(/C=N/N2CCN(c3ccccn3)CC2)c1	1	i	3	4	2	-4	nt
O=C(COc1ccccc1)Nc1ccccc1-c1nc2ccccc2[nH]1	nt	-20	nt	nt	nt	nt	nt
COc1ccc(-c2csc(NC(=O)c3ccccc3NS(=O)(=O)c3ccc(F)c(F)c3)n2)cc1	-6	8	37*	7	1	5	9
Cc1sc(NC(=O)COc2ccccc2)nc1-c1ccccc1	nt	-9	nt	nt	nt	nt	nt
COc1ccc(NC(=O)c2ccc(=O)n(CC(=O)Nc3ccc(F)c(F)c3)n2)cc1	nt	4	nt	nt	nt	nt	nt
Cc1cccc(Oc2ccc(S(=O)(=O)N3CC[C@H](S(=O)(=O)C(C)(C)C)C3)cc2)c1	nt	-19	nt	nt	nt	nt	nt
Cc1ccc(S(=O)(=O)N2[C@@H](c3ccc(C(C)(C)C)cc3)C(C(=O)O)=CC[C@H]2c2cccs2)cc1	-1	0	32*	nt	-1	nt	3
C=CC[C@@H](CC(=O)N(CCO)Cc1ccccc1)C(=O)N[C@H](COC(=O)[C@@H](CC=C)CC(=O)OC(C)(C)C)Cc1ccccc1	i	-10	37*	nt	-2	nt	21
Clc1nc2cc3c(cc2s1)OCCO3	nt	-14	nt	nt	nt	nt	nt
CCOC(=O)C(C(=O)OCC)c1cc(Br)c2noc3c2c1C(=O)c1ccccc1-3	i	17	35*	-3	nt	0	11
CC(C)CS(=O)(=O)NC[C@H](O)c1ccc(C(F)(F)F)cc1	nt	-7	nt	nt	nt	nt	nt
CCCCCCCCN1C(=O)[C@H](CC(=O)NCc2ccc(OC)c(OC)c2)C[C@@]2(C(=O)OCC)CCCC=C12	nt	nt	39*	nt	0	nt	16
CCN1CCN(C(c2ccc(OC)cc2)c2nnnn2Cc2ccc3c(c2)OCO3)CC1 (stereo unspecified)	0	-3	-7	0	0	7	nt
O=C(O)COc1ccccc1/C=N/Nc1ccc(S(=O)(=O)Nc2ccc(Cl)cc2)cc1[N+](=O)[O-]	nt	nt	37*	9	0	18	17
O=C(Cc1ccccc1Cl)NCCn1nc(-c2ccncc2)c2c1CCCC2	nt	-5	nt	nt	nt	nt	nt
Cc1c(/C=N/NC(N)=O)c2ccccn2c1C(=O)c1ccncc1	i	i	32*	-5	2	13	-3
